Records with an inconclusive call do not appear. Some structures have more than one record in an assay (separate samples or runs), and their calls can disagree. Activity calls are given as the source filed them. Rule for the calls: active = hit-call score of the fitted dose curve at least 0.9, where 1 is the maximum; inconclusive = response in the unintended direction; inactive = score below 0.9.

A word on the AC50: it is the midpoint of the concentration-response curve, whichever way the signal moves.

The experiment deals with Retinoic acid receptor RXR-alpha (Homo sapiens) (UniProt P19793). Briefly: OT_NURR1_NURR1RXRa_1440: Odyssey Thera (OT) 24-hour HEK293T Protein Complementation Assay for Nurr1/retinoid X receptor (RXR) (AID 2283386). The procedure: OT_NURR1_NURR1RXRa_1440 is a cell-based assay that uses HEK293T, a human kidney cell line, with measurements taken at 24 hours after chemical dosing in a 384-well plate.OT_NURR1_NURR1RXRa_1440 is one of one assay component(s) measured or calculated from the OT_NURR1_NURR1RXRa_1440 assay. It is designed to make measurements of protein fragment complementation, a form of binding reporter, as detected with fluorescence intensity signals by Protein-fragment Complementation technology.Data from the assay component OT_NURR1_NURR1RXRa_1440 was analyzed into 1 assay endpoint. This assay endpoint, OT_NURR1_NURR1RXRa_1440, was analyzed in the positive analysis fitting direction relative to DMSO as the negative control and baseline of activity. Using a type of binding reporter, measures of receptor for gain-of-signal activity can be used to understand the binding at the pathway-level as they relate to the gene RXRA. Furthermore, this assay endpoint can be referred to as a primary readout, because the performed assay has only produced 1 assay endpoint. To generalize the intended target to other relatable targets, this assay endpoint is annotated to the nuclear receptor intended target family, where the subfamily is non-steroidal.
Chain of Retinoic acid receptor RXR-alpha (Homo sapiens) (P19793 whole entry, looked up, the tested form may be a part): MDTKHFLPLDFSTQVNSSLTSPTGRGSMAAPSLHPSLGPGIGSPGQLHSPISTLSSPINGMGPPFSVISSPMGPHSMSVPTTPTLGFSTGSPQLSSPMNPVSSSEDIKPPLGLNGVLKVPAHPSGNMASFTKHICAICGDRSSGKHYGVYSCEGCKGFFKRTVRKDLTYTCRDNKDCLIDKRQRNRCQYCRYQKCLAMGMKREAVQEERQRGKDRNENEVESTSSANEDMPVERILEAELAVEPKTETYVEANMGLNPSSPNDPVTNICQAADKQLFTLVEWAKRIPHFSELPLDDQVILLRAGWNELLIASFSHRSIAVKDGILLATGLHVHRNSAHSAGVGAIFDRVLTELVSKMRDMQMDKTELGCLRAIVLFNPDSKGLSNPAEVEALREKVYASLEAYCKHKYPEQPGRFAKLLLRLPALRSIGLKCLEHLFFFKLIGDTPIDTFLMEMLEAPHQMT
Protein-fragment complementation assay, or PCA, is a method for the identification and quantification of protein-protein interactions. In the PCA, the proteins of interest ("bait" and "prey") are each covalently linked to fragments of a third protein (e.g. DHFR, which acts as a "reporter"). Interaction between the bait and the prey proteins brings the fragments of the reporter protein in close proximity to allow them to form a functional reporter protein whose activity can be measured.
As to `c1nc[nH]n1`, the compound was classed as inactive.
The same measure, in the same setting: in the case of `CCOP(=S)(Oc1ccc([N+](=O)[O-])cc1)c1ccccc1` (stereo not given) it was “inactive”; in that of `c1ccc2c(c1)Nc1ccccc1S2`, “inactive”; in that of `CC(Cc1ccc(OCC(=O)O)cc1)NCC(O)c1csc(C(F)(F)F)n1` (stereo not given), “inactive”.
Still for that read-out and setting: in the case of `CCC1(c2ccccc2)C(=O)N=C(O)NC1=O` (stereo not given) it was “inactive”; in that of `Cc1ccc(N)cc1N`, “inactive”.
Turning to `O=P(OCC(Br)CBr)(OCC(Br)CBr)OCC(Br)CBr` (stereo not given), the half-maximal activity concentration (AC50) is 73.9 µM (active).
For the compound `CC(Cl)(Cl)C(=O)O`, the result was inactive.
Consider `CCCCN(CCCC)SN(C)C(=O)Oc1cccc2c1OC(C)(C)C2`, for which the concentration at half-maximal activity (AC50) was 84.7 µM (active) and the compound was classed as inactive.
For `O=[N+]([O-])c1ccccc1`, the result was inactive.
The same measure, in the same setting: in the case of `O=P1(N(CCCl)CCCl)NCCCO1` (stereo not given) it was “inactive”; in that of `CCCCN(CCCC)N=O`, “inactive”.
For the compound `CCCN(CCC)c1c([N+](=O)[O-])cc(C(C)C)cc1[N+](=O)[O-]`, the outcome was inactive and the AC50 was 80.9 µM (active).
Consider `CCCCOCC1CO1` (stereo not given), for which the result was inactive.
Take `CCCCc1ccc(O)cc1`: the compound was classed as inactive.
`CC(C)(C)OOC(C)(C)C`: the call was inactive.
Take `Nc1ccc2ccccc2c1`: the result was inactive.
For `O=P(Oc1ccccc1)(Oc1ccccc1)Oc1ccccc1`, the compound was classed as inactive.
Regarding `CC(C)(C)N(NC(=O)c1ccc(Cl)cc1)C(=O)c1ccccc1`, the call was inactive.
On to `CCOS(=O)(=O)OCC`, for which the result was inactive.
As for `COCCOCCO`, the outcome was inactive.
On the same count and under the same terms, in the case of `CC(C)(C)c1ccc(O)cc1` it was “inactive”; in that of `Cc1ccc(O)cc1C`, “inactive”.
The same measure, in the same setting: for `Cc1ccc([N+](=O)[O-])cc1C` the value was “inactive”.
Take `CCCCC(CC)COP(=O)(Oc1ccccc1)Oc1ccccc1` (stereo not given): the AC50 was 82.1 µM (active).
The same measure, in the same setting: in the case of `CCC(C)(C)c1ccc(O)cc1` it was 66.4 µM (active).
As for `Nc1cc2c3c(c1)C(c1ccccc1)=N[C@@H](NC(=O)c1cccnc1)C(=O)N3CC2`, the outcome was inactive.
Turning to `CCCCCCCc1ccc(O)cc1`, the compound was classed as inactive and the AC50 was 50 µM (active).
In the case of `CCCCC(CC)COC(=O)c1c(Br)c(Br)c(Br)c(Br)c1C(=O)OCC(CC)CCCC` (stereo not given), the call was inactive.
The same measure, in the same setting: for `CCN(CC)c1ccccc1` the value was “inactive”.
Turning to `FC(F)(F)c1ccc(Cl)cc1`, the compound was classed as inactive.
With `COC(N)=O`, the compound was called inactive.
As to `CCCCOCCOP(=O)(OCCOCCCC)OCCOCCCC`, the compound was called inactive.
Take `Nc1ccc(Cl)cc1`: the AC50 is 2.33 µM (active) and the compound was called inactive.
For `CCOC(=O)c1ccccc1N`, the call was inactive.
Still for that read-out and setting: for `O=C(CBr)OCc1ccccc1` the value was “inactive”.
